# Screening data as filed in PubChem BioAssay.
# NOD2-RIPK2 inh = NOD2-RIPK2 binding disruptors in cells, primary screen, fluorescence, CHO cells, BLA complementation | Receptor-interacting serine/threonine-protein kinase 2 (Homo sapiens), O43353 | CCF4 ratio | inhibition, % at 4.98 µM | 360,000 tested, 0.38% active; in the data active means inhibition above about 21%;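 further: 0% = vehicle only and 100% = reference blocker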
# Target sequence (O43353 whole entry, looked up): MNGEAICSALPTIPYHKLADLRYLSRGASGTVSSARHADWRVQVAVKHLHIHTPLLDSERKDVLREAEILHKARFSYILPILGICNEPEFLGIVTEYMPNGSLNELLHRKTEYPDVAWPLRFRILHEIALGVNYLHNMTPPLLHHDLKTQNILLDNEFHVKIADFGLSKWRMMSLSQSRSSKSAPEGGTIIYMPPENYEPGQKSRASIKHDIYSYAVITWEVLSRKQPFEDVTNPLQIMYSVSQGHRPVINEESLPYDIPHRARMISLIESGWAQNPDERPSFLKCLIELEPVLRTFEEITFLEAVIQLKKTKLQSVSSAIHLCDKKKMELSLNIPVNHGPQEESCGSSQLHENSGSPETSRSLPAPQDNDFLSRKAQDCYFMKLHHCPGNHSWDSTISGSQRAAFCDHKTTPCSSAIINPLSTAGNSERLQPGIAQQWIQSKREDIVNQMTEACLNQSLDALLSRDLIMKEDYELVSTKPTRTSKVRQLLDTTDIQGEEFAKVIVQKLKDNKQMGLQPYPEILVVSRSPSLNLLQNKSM
# Exocytosis inh = LAMP-1 surface exposure blockers, TALL-104 cells – cell-based, flow cytometry, MLPCN library, primary screen. TALL-104 LAMP-1 surface exposure; cells stimulated with thapsigargin and PMA. inhibition, % at 10 µM. 360,000 tested, 0.66% active. AID 651702, 2012;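 active means inhibition above about 55%, limit read from the data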
# B2AR ag = beta2AR agonists driving receptor internalization, primary screen, cell-based, FAP fluorogen, flow cytometry | Beta-2 adrenergic receptor (Homo sapiens), P07550 | Am2.2-beta2AR cells | response, % (no concentration beside the values) | 340,000 tested, 0.43% active;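 active means response above a set limit, near 3 SD of response in nonfluorescent compounds, cut at about 42% in these data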
# ABHD5-PLIN5 inh = ABHD5-PLIN5 interaction inhibitors, primary screen, cell lysate, split luciferase complementation, luminescence | Perilipin-5 (Homo sapiens) + 1-acylglycerol-3-phosphate O-acyltransferase ABHD5 (Homo … | Split G. princeps luciferase complementation, 4 h | inhibition, % at 4 µM | 360,000 tested, 0.78% active;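 active means inhibition above the mean inhibition across every tested compound plus 3 SD, cut at about 22% in these data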;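 further: 0% = DMSO only wells and the 100% control is not disclosed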
# TLR9-MyD88 block = inhibitors of TLR9-MyD88 association in cells, primary screen, cell-based, CHO, BLA complementation, fluorescence; Toll-like receptor 9 (Homo sapiens) + Myeloid differentiation primary response protein …; CCF4 FRET ratio; inhibition, % at 4.98 µM; 340,000 tested, 0.21% active; AID 504734, 2011;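 active means inhibition above the mean over all tested compounds plus 3 SD, cut at about 21% in these data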;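 further: 0% = DMSO only wells and 100% = clavulanate BLA inhibitor control wells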
# TLR4 MyD88 comp = inhibitors of TLR4-MyD88 association in cells, primary screen, cell-based, HeLa CL3-4, BLA complementation, FRET ratio | inhibition, % at 8.4 µM | HeLa CL3-4 TLR4/MyD88 BLA complementation | 200,000 tested, 0.18% active | Toll-like receptor 4 (Homo sapiens) + Myeloid differentiation primary response protein …; in the data active means inhibition above about 25%;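 further: 0% = vehicle and 100% = reference inhibitor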
# Beta2AR ag CP1 = beta2AR agonists via receptor internalization, confirmation, cell-based, FAP fluorogen, flow cytometry, single point, cherry pick 1; 1,100 tested, 25% active; Am2.2-beta2AR cells, FAP surface receptor; stronger effect = lower value; percent response (surface receptor), % at 10 µM; shares compounds with B2AR ag;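 active means surface receptor percent response at or below 58%, roughly 3 SD from nonfluorescent compounds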
# FAP fluor counter = counter-screen for beta-2AR agonists: fluorescence in Am2.2 cells; calls only at 10 µM; shares compounds with B2AR ag; FAP fluorogen flow cytometry, fluorescence counterscreen; stronger effect = lower value; 1,100 tested, under 10 active; AID 588765;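 active means percent response below a set limit in fluorescence channel 1 and below 50% in channel 8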
# An asterisk follows results filed as active; i = inactive; / = no result shown; ! = not active in a repeat. A selection: hits, their analogues and other compounds. The true share with any hit is near 2%.
SMILES,NOD2-RIPK2 inh,Exocytosis inh,B2AR ag,ABHD5-PLIN5 inh,TLR9-MyD88 block,TLR4 MyD88 comp,Beta2AR ag CP1,FAP fluor counter
O=C(O)c1ccc(CN2C[C@@H](CO)O[C@@H](n3cnc4c(NCc5ccc(F)cc5)ncnc43)C2)cc1,-6,-6,/,0,/,/,/,/
COc1ccc(-n2nc3c(N4CCC(C(=O)NCc5cccc(C)c5)CC4)nnc(C)c3c2C)cc1,13,48,92*,9,6,/,27*,i
COc1ccc(Cl)cc1C(=O)N1CCN(c2ccccn2)CC1,-6,3,52*,-3,4,-9,124,i
O=C1CN(C(=O)COC(=O)c2cc(S(=O)(=O)N3CCOCC3)ccc2Cl)c2ccccc2N1,-19,-1,42*,-1,-4,/,87,i
CCOc1ccc2oc(C(=O)NCC(C)(C)CN(C)C)c(C)c2c1,-6,0,55*,9,-3,-9,103,i
CCOC(=O)CSCC(=O)N1CCC(Cc2ccccc2)CC1,2,5,66*,0,8,/,90,i
O=[N+]([O-])c1cc(S(=O)(=O)N2CCCC2)ccc1O,-15,-1,-3,1,6,-12,/,/
CN(NC1OC(=O)c2ccccc21)c1ccc(Cl)cc1[N+](=O)[O-] (configuration not stated),3,2,-6,-4,-6,/,/,/
Cn1c(=S)c2[nH]c(SCCN3CCCC3)nc2n(C)c1=O,8,-3,-3,6,-8,/,115,i
Cc1c(Cl)c([N+](=O)[O-])nn1CCCC(=O)Nc1sc2c(c1C(N)=O)CCC(C)C2 (configuration not stated),-9,-2,-6,5,-6,-2,/,/
CC(Sc1nc(-c2ccccc2)cc(C(F)(F)F)n1)C(=O)N1CCCCC1 (configuration not stated),8,6,99*,9,7,8,11*,i
Oc1cc(Nc2ccccc2)cc2cccnc12,15,-4,-3,-5,-3,/,/,/
CCOc1ccc(CN(C)c2nc(-c3cccnc3)nc3ccccc23)cc1OC,6,-6,-3,3,2,/,129,i
Cc1ccccc1OCc1n(CC(=O)OC2CC(C)CCC2C(C)C)c2ccccc2[n+]1C (configuration not stated),1,90*,108*!,15,6,11,97,i
O=C(CSc1nnc(-c2ccc(O)cc2)n1Cc1ccco1)c1ccccc1,9,4,-1,2,5,2,/,/
CC(C)C[C@@H]1COc2cccc(N3CCC[C@H]3CO)c2S(=O)(=O)N1,-3,-4,/,-1,/,/,/,/
CC(COc1ccccc1)NC(C)C(O)c1ccc(O)cc1 (configuration not stated),-11,1,-3,8,-41,-9,116,i
CNC[C@@H](Cc1ccccc1)NC[C@@H](CC1CCCCC1)NCCCc1ccccc1,-4,7,26,13,-5,/,/,/
Cc1cccc(CN2CCc3c([nH]c4ccccc34)C2)c1,4,15,2,-2,2,/,/,/
CC(C)C[C@H]1CNC(=O)C(=O)N1C[C@@H]1CCCN1C[C@H](CC(C)C)N1C[C@H](Cc2ccccc2)N(CCc2ccccc2)C(=O)C1=O,-6,-4,/,1,/,/,/,/
CCC1CCCCN1S(=O)(=O)c1ccc(C(=O)Nc2nnc(-c3ccccc3Cl)o2)cc1 (configuration not stated),3,4,20,-2,3,2,/,/
CC(OC(=O)c1ccc([N+](=O)[O-])s1)C(=O)NC1CCCCC1C (configuration not stated),-1,5,4,6,-10,/,/,/
CCN1C(=N)N(c2ccccc2)C(=O)C(CC)(CC)C1=O,-12,-1,-6,8,2,/,/,/
CC(=O)c1cccc(NC(=O)c2cccc(N3C(=O)c4ccccc4C3=O)c2)c1,-7,-1,7,5,-11,/,100,i
CCN(CC)S(=O)(=O)c1cccc(-n2c(O)c(C=Nc3ccccc3C(=O)O)c3ccccc3c2=O)c1,-10,0,47*,-3,-3,/,99,i
SMILES,NOD2-RIPK2 inh,Exocytosis inh,B2AR ag,ABHD5-PLIN5 inh,TLR9-MyD88 block,TLR4 MyD88 comp,Beta2AR ag CP1,FAP fluor counter
COc1ccc(Nc2ccnc3ccccc23)cc1,1,2,-6,12,14,4,/,/
COc1cc(/C=C2\S/C(=N/S(=O)(=O)c3ccc(C)cc3)NC2=O)c([N+](=O)[O-])cc1OC,-8,1,13,-10,-1,-3,/,/
CN(C)c1ccc(C(C(=O)NCC2CCCO2)N(C(=O)c2snc(C(N)=O)c2N)c2ccccc2)cc1 (configuration not stated),-1,18,-3,2,-1,/,/,/
CO[C@H]1CN(C)C(=O)c2ccc(NC(=O)C3CCC3)cc2OC[C@H](C)N(Cc2ccccn2)C[C@@H]1C,4,-10,/,1,/,/,/,/
O=C1ON=C(c2ccccc2)/C1=C/c1cccnc1,2,-5,-3,-8,-1,2,100,i
CN(C(=O)c1ccc(NC(=O)Cc2cccc(NC(=O)C3CCN(C(=O)C4CCCCC4)CC3)c2)cc1)C1CC1,-4,-5,-4,3,-8,/,115,i
CNC(=O)OC1CC2CC1[C@H]1CCCCN1C2=O (some centres not stated),-7,4,/,-2,/,/,/,/
O=C(c1c(F)cccc1Cl)N(Cc1ccco1)C1CCS(=O)(=O)C1 (configuration not stated),-9,6,/,1,-7,/,/,/
COc1ccc2nc(NC(=O)CSc3nnc(N)s3)sc2c1,11,-3,75*,-5,-3,5,78,i
CC1CCCN(C(=O)C(C)Sc2nc(-c3ccccc3)cc(C(F)(F)F)n2)C1 (configuration not stated),-6,-1,15,-9,0,3,67,i
Cc1ccc([N+](=O)[O-])cc1Nc1nc(N2CCOCC2)nc(N2CCOCC2)n1,4,-2,50*,-3,9,-5,112,i
COC(=O)Cc1ccccc1NS(=O)(=O)c1ccc(C)cc1,-4,-2,/,-1,/,/,/,/
COc1cc(NC(=O)c2csc(-c3ccncc3)n2)cc(C(=O)Nc2cccc(C(F)(F)F)c2)c1,-10,0,60*,6,-12,/,86,i
CN(C(=O)c1ccc(NC(=O)Cc2cccc(NC(=O)C3CCN(C(=O)C4CCCC4)CC3)c2)cc1)C1CCCC1,5,-6,47*,7,-1,/,82,i
